In PubChem BioAssay (Tox21):
Results filed as inconclusive are left out. Active and inactive are the calls of the source. Unless noted, calls follow the shape of the dose curve; as a rule, active = well fitted curve in the direction sought with a large enough effect in the repeat runs; inconclusive = weak or mixed curves; inactive = no such curve, though single readings can be large; an effect the other way counts as inactive or inconclusive.

Legend:
[1] = biological target: Aryl hydrocarbon receptor (Homo sapiens) (UniProt P35869); experiment: qHTS assay to identify small molecule that activate the aryl hydrocarbon receptor (AhR) signaling pathway (AID 743085);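 also: HG2L7.5c1 human HepG2 liver cells with stably integrated DRE-driven firefly reporter; series mostly up to about 70 µM; nearly all actives have a fitted effect of over 15% in size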
Outline: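 Compounds were tested in HepG2 hepatocellular carcinoma cells harbouring a stably integrated luciferase gene under control of 20 DREs. Increased reporter signal after 24 h treatment at 37C was taken as AhR activation.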

[2] = qHTS assay to identify small molecule that activate the aryl hydrocarbon receptor (AhR) signaling pathway - cell viability counter screen (AID 743086);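 also: HepG2 liver cells carrying the AhR DRE luciferase reporter; series mostly up to about 70 µM; nearly all actives have a fitted effect of over 45% in size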
Outline: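 HepG2-AhR-luc (HG2L7.5c1) cells, 4000/well, were preincubated 5 h at 37C, exposed to compound in qHTS format for 24 hr at 37C, then given CellTiter-Fluor for 30 min; viability was read as fluorescence in the reporter wells.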

[3] = biological target: Peroxisome proliferator-activated receptor gamma (Homo sapiens) (UniProt P37231); experiment: qHTS assay to identify small molecule agonists of the peroxisome proliferator-activated receptor gamma (PPARg) signaling pathway (AID 743094; active = well fitted activation curve with a large enough effect in the signal ratio in the repeat runs, not every such curve was filed as active; the % refers to the signal ratio)
Outline: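 Cells from the PPARg UAS-bla HEK293H line are plated and incubated 5 h at 37C. Compounds in DMSO are pinned in and left 17 h at 37C. LiveBLAzer B/G substrate is then added for 1 h at room temperature before fluorescence is measured.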

[4] = biological target: Peroxisome proliferator-activated receptor gamma (Homo sapiens) (UniProt P37231); experiment: qHTS assay to identify small molecule antagonists of the peroxisome proliferator-activated receptor gamma (PPARg) signaling pathway (AID 743191; calls by dose curve; also: series mostly up to about 63 µM; nearly all actives have a fitted effect of over 30% in size)
Outline: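 GeneBLAzer PPARg UAS-bla HEK293H cells carrying a UAS-driven beta-lactamase reporter were plated at 3000 cells/well, preincubated 5 h at 37C, then given compound for 17 h at 37C; LiveBLAzer B/G FRET substrate was read after 1 h at room temperature.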

[5] = qHTS assay to identify small molecule antagonists of the peroxisome proliferator-activated receptor gamma (PPARg) signaling pathway - cell viability counter screen (AID 743194); also: nearly all actives have a fitted effect of over 55% in size
Outline: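 PPARg-UAS-bla HEK293H cells were plated, rested 5 h at 37 C, then treated with compounds plus rosiglitazone (50 nM final) for 17 h at 37 C; viability was then read by CellTiter-Glo luminescence after 30 min at room temperature.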

[6] = qHTS assay for small molecule agonists of the antioxidant response element (ARE) signaling pathway (AID 743202; active = well fitted activation curve with a large enough effect in the signal ratio in the repeat runs, not every such curve was filed as active; the % refers to the signal ratio)
Outline: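 Steps: seed ARE-bla HepG2 cells (2,000/well); incubate 5 h at 37 C; add compounds by pin tool; incubate 16 h at 37 C; add FRET substrate; read fluorescence after 2 h at RT.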

[7] = qHTS assay for small molecule agonists of the antioxidant response element (ARE) signaling pathway - cell viability counter screen (AID 743203; calls by dose curve; also: nearly all actives have a fitted effect of over 55% in size)
Outline: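 Cytotoxicity was tested in parallel with the ARE reporter screen. ARE-bla HepG2 cells were exposed to compounds for 16 hrs, and viability was taken from CellTiter-Glo luminescence.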

[8] = qHTS assay for small molecule activators of the heat shock response signaling pathway - cell viability counter screen (AID 743209); also: nearly all actives have a fitted effect of over 50% in size
Outline: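 Cytotoxicity counter screen run in parallel with the HSE beta-lactamase reporter, using the same wells. HeLa HSE-bla cells received compound for 5 h at 37 C; ATP-based CellTiter-Glo luminescence was measured after 30 min at room temperature.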

[9] = qHTS assay for small molecule activators of the heat shock response signaling pathway (AID 743210; active = well fitted activation curve with a large enough effect in the signal ratio in the repeat runs, with a control signal flat, not every such curve was filed as active; the % refers to the signal ratio;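 also: HeLa cells with beta-lactamase reporter driven by heat shock elements; series mostly up to about 63 µM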)
Outline: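 Activation of heat shock element-controlled beta-lactamase expression is measured in HeLa cells by LiveBLAzer FRET fluorescence, with compound exposure lasting 5 h at 37 C and substrate loading 2.5 h at room temperature.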

[10] = qHTS assay to identify small molecule agonists of the peroxisome proliferator-activated receptor delta (PPARd) signaling pathway - cell viability counter screen (AID 743211); also: nearly all actives have a fitted effect of over 55% in size
Outline: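 Counter screen for cytotoxicity run in parallel with the PPARd reporter screen. Beta-lactamase reporter HEK293H cells exposed to compounds 17 h; ATP-based CellTiter-Glo luminescence quantified viability.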

Measured: Potency

Sequence of Aryl hydrocarbon receptor (Homo sapiens) (P35869 whole entry, looked up): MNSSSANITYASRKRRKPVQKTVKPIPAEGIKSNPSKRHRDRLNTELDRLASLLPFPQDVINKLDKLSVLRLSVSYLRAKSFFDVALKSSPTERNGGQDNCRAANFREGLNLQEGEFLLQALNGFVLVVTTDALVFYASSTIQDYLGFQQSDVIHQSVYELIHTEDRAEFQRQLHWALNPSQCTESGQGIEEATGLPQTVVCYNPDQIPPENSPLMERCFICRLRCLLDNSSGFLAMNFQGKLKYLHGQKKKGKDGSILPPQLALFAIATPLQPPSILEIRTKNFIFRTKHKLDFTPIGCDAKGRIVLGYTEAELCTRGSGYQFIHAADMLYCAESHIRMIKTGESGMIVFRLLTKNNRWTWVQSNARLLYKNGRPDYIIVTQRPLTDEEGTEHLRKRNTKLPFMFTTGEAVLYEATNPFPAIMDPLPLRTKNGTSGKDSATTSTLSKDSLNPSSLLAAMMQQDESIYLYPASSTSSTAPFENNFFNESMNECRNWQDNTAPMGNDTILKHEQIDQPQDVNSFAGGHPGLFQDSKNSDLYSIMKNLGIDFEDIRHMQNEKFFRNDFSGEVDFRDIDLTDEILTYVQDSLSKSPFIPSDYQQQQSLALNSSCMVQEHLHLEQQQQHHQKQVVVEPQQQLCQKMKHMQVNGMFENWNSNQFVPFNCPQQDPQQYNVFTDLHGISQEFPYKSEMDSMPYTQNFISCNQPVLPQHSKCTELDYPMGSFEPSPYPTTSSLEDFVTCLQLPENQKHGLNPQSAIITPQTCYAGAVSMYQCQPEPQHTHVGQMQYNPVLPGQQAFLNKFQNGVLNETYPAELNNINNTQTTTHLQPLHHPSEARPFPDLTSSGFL
Sequence of Peroxisome proliferator-activated receptor gamma (Homo sapiens) (P37231 whole entry, looked up): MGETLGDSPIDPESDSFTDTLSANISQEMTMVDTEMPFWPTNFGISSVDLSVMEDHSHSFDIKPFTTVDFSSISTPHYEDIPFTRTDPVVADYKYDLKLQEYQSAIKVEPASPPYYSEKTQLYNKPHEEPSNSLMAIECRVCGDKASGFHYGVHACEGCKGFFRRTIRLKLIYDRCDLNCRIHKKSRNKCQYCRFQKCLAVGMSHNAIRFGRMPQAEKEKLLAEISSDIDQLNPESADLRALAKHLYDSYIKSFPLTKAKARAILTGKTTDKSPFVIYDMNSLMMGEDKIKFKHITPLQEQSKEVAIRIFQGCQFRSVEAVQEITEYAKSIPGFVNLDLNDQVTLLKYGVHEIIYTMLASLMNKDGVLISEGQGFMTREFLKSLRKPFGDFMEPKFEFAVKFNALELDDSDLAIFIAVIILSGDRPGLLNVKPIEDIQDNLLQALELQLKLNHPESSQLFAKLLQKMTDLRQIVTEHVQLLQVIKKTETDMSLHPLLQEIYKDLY

Cc1ccccc1C
inactive: all assays above

CCOC(=O)CC#N
inactive: all assays above

CC1=CC[C@H](CC=O)C1(C)C
inactive: all assays above

CCC(C)N (centres undefined)
inactive: all assays above

CC(C)CCO
not listed: [9]
inactive: all other assays above

O=C(Nc1cccc(C2=NCCN2)c1)Nc1cccc(C2=NCCN2)c1
not listed: [9] | [10]
inactive: all other assays above

CCCC(C)CC (centres undefined)
inactive: all assays above

CC(=O)OCC(=O)[C@@]1(O)[C@H](OC(C)=O)C[C@H]2[C@@H]3CCC4=CC(=O)C=C[C@]4(C)[C@@]3(F)[C@@H](O)C[C@@]21C
inactive: all assays above

CCN1CN(CC)CN(CC)C1
not listed: [10]
inactive: all other assays above

CCCCCCCCOC(C)=O
not listed: [9]
inactive: all other assays above

O=C(Oc1ccccc1C(=O)O)c1ccccc1O
inactive: all assays above

CC(C)COC(=O)CCCCC(=O)OCC(C)C
not listed: [9] | [10]
inactive: all other assays above

C=C[Si](C)(C)O[Si](C)(C)C=C
not listed: [9]
inactive: all other assays above

CCC1COC(=O)O1 (centres undefined)
not listed: [7]
inactive: all other assays above

COCCOCCOCCOC
not listed: [8]
inactive: all other assays above

C[C@H]1O[C@H](O[C@H]2[C@H](O)[C@@H](O)[C@@H](O[C@H]3[C@H](O)[C@@H](O)[C@H](O)O[C@@H]3CO)O[C@@H]2CO)[C@H](O)[C@@H](O)[C@@H]1N[C@H]1C=C(CO)[C@@H](O)[C@H](O)[C@H]1O
not listed: [8]
inactive: all other assays above

CCCCCCCCCCCCCCCCI
not listed: [7] | [9] | [10]
inactive: all other assays above

NS(=O)(=O)c1cc2c(cc1Cl)NC(CC1CCCC1)NS2(=O)=O (centres undefined)
not listed: [8]
inactive: all other assays above

Cc1nc([N+](=O)[O-])cn1-c1ccc([N+](=O)[O-])cc1
not listed: [8]
inactive: all other assays above

CC(C)(CO)[C@@H](O)C(=O)NCCCO
not listed: [7]
inactive: all other assays above

CCC(O)C(C)(C)C (centres undefined)
not listed: [8]
inactive: all other assays above

CCOC(=O)CCc1ccccc1
not listed: [8]
inactive: all other assays above

CN(C)CCOCCN(C)CCO
not listed: [8]
inactive: all other assays above

CC(=O)N(CC(O)CO)c1c(I)c(C(=O)NCC(O)CO)c(I)c(C(=O)NCC(O)CO)c1I (centres undefined)
not listed: [7] | [8] | [10]
inactive: all other assays above

CCCCC(CC)COC(=O)c1ccccc1 (centres undefined)
not listed: [8]
inactive: all other assays above

CCCCC/C=C/CC(=O)OC
not listed: [9]
inactive: all other assays above

CC(Cl)COP(=O)(OCC(C)Cl)OCC(C)Cl (centres undefined)
not listed: [7]
inactive: all other assays above
